# PubChem BioAssay AID588519 (ICCB-Longwood Screening Facility, Harvard Medical School, 2011)
# Several values for one entry are separate records, joined by “and”; a condition that tells them apart may be missing. Equal values may be shown once. Screen size: about 150,000 compounds; about 1,000 (0.67%) were called active. Rule as the data show it: active = % elongation below about 90%; inactive = the rest, inconclusive results apart. What follows is part of a selection rich in actives, with near analogues and random picks from the rest.
# Biological target: Genome polyprotein (Poliovirus type 1 (strain Mahoney)) (UniProt P03300)
# Sequence (P03300 1749-2209 limits assumed): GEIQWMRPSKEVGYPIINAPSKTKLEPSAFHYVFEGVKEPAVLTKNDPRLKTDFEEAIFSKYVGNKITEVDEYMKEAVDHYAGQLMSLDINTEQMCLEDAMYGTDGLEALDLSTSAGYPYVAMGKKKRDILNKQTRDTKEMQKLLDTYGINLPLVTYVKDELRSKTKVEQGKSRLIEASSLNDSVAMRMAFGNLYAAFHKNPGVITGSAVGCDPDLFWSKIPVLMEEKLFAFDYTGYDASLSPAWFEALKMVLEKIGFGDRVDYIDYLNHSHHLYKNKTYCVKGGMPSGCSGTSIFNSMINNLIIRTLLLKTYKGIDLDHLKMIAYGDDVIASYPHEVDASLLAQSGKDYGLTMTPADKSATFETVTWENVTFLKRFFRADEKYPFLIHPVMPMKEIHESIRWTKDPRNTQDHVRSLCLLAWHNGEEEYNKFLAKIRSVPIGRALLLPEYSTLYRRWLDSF
# Assay: inhibitors of poliovirus polymerase RNA elongation – biochemical, fluorescence polarization, total intensity, primary screen (AID 588519); as to z-score: compound at 16.7 µg/mL
# Conditions: stronger effect = lower value; for % elongation: compound at 16.7 µg/mL; for z-score: measured here: FP z-score
# [1] = measured here: total intensity read-out
Compound,% elongation,z-score,% elongation [1]
CCN(C(=O)CN1CCCCC1)c1nc2ccc(C)cc2s1,102% (inactive),-0.3,103%
CCOC(=O)c1sc(NC(=O)/C=C/c2ccc(C(C)C)cc2)c(C(=O)OCC)c1C,105% (inactive),0.3,109%
O=C(CCc1ccccc1)NCC1COC2(CCCCC2)O1 (configuration not stated),106% (inactive),0.3,112%
COc1ccccc1C(=O)COC(=O)COc1ccc(C#N)cc1,108% (inactive),0.7,108%
O=C(NN=c1c(=O)c2ccccc2c1=O)c1ccncc1,58% (active),-12.6,54%
Clc1ccc(/C=N\N2CCN(c3ccccc3)CC2)cc1,108% (inactive),1.3,100%
COc1ccc(O)c(C(=O)c2cnn3c(N)nnc3c2)c1,84% (active),-2.3,84%
Cc1ccc(N2C(=O)NC(=O)/C(=C\c3ccco3)C2=O)c(C)c1,99% (inactive),-0.2,97%
CCC(=O)c1cn(CC(=O)N2CCCC2)c2ccccc12,107% (inactive),0.5,109%
Cc1cccc(OCCOc2ccc(Br)cc2/C=C2\SC(=S)NC2=O)c1,101% (inactive),-0.2,104%
Cc1cccc(OCCCC(=O)Nc2sc3c(c2C(N)=O)CCC(C)C3)c1 (configuration not stated),101% (inactive),-0.6,102%
CCCC(Nc1cc(Cl)cc(Cl)c1)n1nnc2ccccc21 (configuration not stated),104% (inactive),0.1,110%
COC(=O)c1ccccc1NC(=O)C1CC(c2cccc(Br)c2)=NO1 (configuration not stated),104% (inactive),0.6,106%
O=C(Sc1ccc(Oc2ccc(SC(=O)c3ccco3)cc2)cc1)c1ccco1,44% (active),-11.5,51%
CCCCOC(=O)Nc1nccs1,100% (inactive),-0.4,99%
C=C(C)CNC(=S)N=Nc1c(O)n(C)c2ccccc12,98% (inactive),-0.4,101%
Cc1cc(C(=O)COC(=O)c2ccc(S(=O)(=O)NCc3ccco3)cc2)c(C)n1C,101% (inactive),-0.2,100%
O=C(Nc1cccnc1)C(=O)c1c(O)[nH]c2ccccc12,101% (inactive),-0.1,105%
COc1ccc(S(=O)(=O)NCCSc2nnnn2-c2ccccc2)cc1,75% (active),-7.9,73%
COc1ccccc1CNCc1ccc(C(=O)O)s1,108% (inactive),0.4,113%
Cc1ccc2nc(CSc3nnc(-c4ccccc4)o3)cc(=O)n2c1,99% (inactive),-0.7,92%
CCOc1ccc(NC(=O)c2c(NC(=O)Cc3ccccc3)sc3c2CCC(C)C3)cc1 (configuration not stated),83% (active),-3.6,84%
Cc1ccc(-n2c(C)cc(C(=O)CN3CC(C)OC(C)C3)c2C)cc1 (configuration not stated),100% (inactive),-0.2,99%
CC(C)c1ccc(C2CC(=O)N3CN(C4CCCCC4)CSC3=C2C#N)cc1 (configuration not stated),81% (active),-3.5,82%
Cc1cc(/C=C/C(=O)N2CCCC2c2cccs2)c(C)n1Cc1ccco1 (configuration not stated),104% (inactive),0.6,98%
Cn1cccc1C(=O)Nc1nccs1,111% (inactive),0.9,116%
S=C(c1ccc(-c2ccccc2)o1)N1CCCCC1,99% (inactive),-0.3,101%

Compound,% elongation,z-score,% elongation [1]
CCOC(=O)c1c(N)sc2c1CCCS2,64% (active),-3.9,74%
Cc1cc(Nc2ccc(Cl)cc2)c2ccccc2n1,92% (inactive),-1,93%
CCN(CC)CCNC(=O)c1cc2c(=O)oc3ccc(C)cc3c2s1,89% (active),-1.5,89%
OC(c1nc2ccccc2[nH]1)C(O)C(O)C(O)c1nc2ccccc2[nH]1 (configuration not stated),99% (inactive),-0.6,104%
CN=C(Cl)c1cccs1,99% (inactive),-0.6,101%
Cc1cccc(-n2c(Cn3ccc(C)n3)n[nH]c2=S)c1,104% (inactive),0.5,105%
COc1cc(NC(=O)CN2CCN(S(=O)(=O)c3ccc(Br)cc3)CC2)cc(OC)c1,114% (inactive),1.5,102%
CC[N+](C)(CC)CCC[n+]1c(-c2ccccc2)c2cc(N)ccc2c2ccc(N)cc21,-41% (active) and -58% (active) and 65% (active),-17 and -9.9 and -6.6,-18% and -15% and 39%
CN(C)c1ccc(/C=C(\C#N)NC(=O)c2ccccc2)cc1,103% (inactive),0,108%
O=C(O)COc1cc(Br)c(Br)c(Br)c1O,102% (inactive),0.1,92%
C=C(C)CNC(=S)N1CCNCC1,99% (inactive),0.1,105%
O=C(Nc1ccccc1I)C1CCCO1 (configuration not stated),101% (inactive),0.2,100%
CC(C)(C)NCC(O)COc1c(Br)ccc2c1sc1nc3n(c(=O)c12)CCCCC3 (configuration not stated),69% (active),-4.7,96%
COc1ccc(-c2noc(CC(=O)N(C)c3ccccc3)n2)cc1,106% (inactive),0.7,100%
O=C1CCC/C1=C1\SCC(=O)N1c1ccccc1,101% (inactive),-0.3,99%
S=C(c1ccc(-c2ccc(Cl)cc2)o1)N1CCN(c2ccccc2)CC1,63% (active),-4.2,70%
COC(=O)CSc1nnc2c(n1)[nH]c1ccccc12,102% (inactive),0.2,108%
N#CSc1ccc(N2CCCCC2)cc1,99% (inactive),-0.2,100%
CC(C)Sc1n[nH]c(=S)n1N,83% (active),-1.9,88%
CN(Cc1ccccc1)C(=O)Cn1cnc(S(=O)(=O)N2CCCC2)c1,103% (inactive),1,101%
O=C(NCc1ccncc1)C1CCN(C(=O)c2cccc(Cl)c2)CC1,99% (inactive),-0.2,102%
CCNC(=O)N1c2ccccc2Sc2ccccc21,101% (inactive),0.2,103%
Fc1ccc(NC(=S)N2CCN=C2Nc2ccc(F)cc2)cc1,87% (active),-5.7,82%
Cc1sc2nc(COC(=O)C(NC(=O)c3ccco3)C(C)C)[nH]c(=O)c2c1C (configuration not stated),94% (inactive),-1.2,219%
CC[n+]1c(C)n(-c2ccccc2)c2ccc(N)cc21,102% (inactive),0.2,106%
Cc1nnc2ccc(-c3ccc(NS(=O)(=O)c4ccc5c(c4)OCCO5)cc3)nn12,99% (inactive),-1.2,102%
CCOC(=O)c1c(NC(=O)c2cc(-n3cnnc3)ccc2Cl)sc2c1CCCC2,99% (inactive),-0.5,100%

Compound,% elongation,z-score,% elongation [1]
CCCCC(=O)Nc1sc2c(c1C#N)CCCC2,92% (inactive),-1.4,100%
NC(=S)N1CCCCC1,99% (inactive),-0.1,100%
Cc1ccc2[nH]c(=O)c(CNCCCN(C)C)cc2c1,100% (inactive),-0.2,102%
C=CCn1c(SCC#N)nc2c(c1=O)C1(CCCCC1)Cc1ccccc1-2,102% (inactive),0.1,103%
CC(=O)Oc1c[n+]([O-])n(-c2ccccc2)n1,97% (inactive),-0.6,100%
CCOC(=O)C(N)Cc1c[nH]c2ccccc12 (configuration not stated),100% (inactive),-0.3,101%
Cc1cc(Sc2nnc(C)s2)c2ccccc2n1,86% (active),-1.5,83%
CCC(=O)c1ccc(OCC(=O)NC2CCCCC2C)cc1 (configuration not stated),101% (inactive),-0.4,93%
Cc1[nH]c(=O)[nH]c(=O)c1N,100% (inactive),-0.5,100%
Cc1cc(NC(=O)c2ccccc2C)no1,103% (inactive),0.4,103%
CCOC(=O)c1cnc2c(C)cc(Cl)cc2c1NCCc1ccc(OC)c(OC)c1,104% (inactive),-0.4,104%
O=C(CSc1nnnn1-c1ccccc1)NCCC12CC3CC(CC(C3)C1)C2,102% (inactive),-0.1,107%
COC(=O)c1c(NC(=O)c2cccs2)sc2c1C(C(=O)OC)CC2 (configuration not stated),99% (inactive),-0.7,97%
CC(C)OC(=O)C(C)n1cnc2sc(-c3ccccc3)cc2c1=O (configuration not stated),104% (inactive),0,105%
O=C1S/C(=C/c2cc3c(cc2Cl)OCO3)C(=O)N1c1ccccc1,100% (inactive),-0.4,103%
Cc1ccc2nc(Nc3ccccc3)cc(C)c2c1,110% (inactive),0.8,111%
CN1/C(=C/C(=S)C(C)(C)C)Sc2ccccc21,84% (active),-1.7,83%
CCOc1ccc(OCC(=O)OC(C)C(=O)Nc2ncc(Cl)cc2Cl)cc1 (configuration not stated),106% (inactive),0.3,97%
Cc1ccc(NC(=O)CC(=O)Nc2ccc(C)cc2)cc1,106% (inactive),0.3,102%
CC(C)(C)NC(=O)C1CCN(S(=O)(=O)c2ccccc2)CC1,101% (inactive),0.1,103%
CCN(Cc1ccccc1)C(=O)c1cccc(N2C(=O)CCC2=O)c1,101% (inactive),-0.5,103%
CC(=O)Nc1c(C)ccc(NC(=O)C2C(C=C(C)C)C2(C)C)c1C (configuration not stated),102% (inactive),-0.1,102%
O=C1CCCCCN1Cc1nnc(SCN2C(=O)c3ccccc3C2=O)n1-c1ccccn1,106% (inactive),0.4,100%
COC(=O)c1c(NC(=O)C(C)Oc2ccc(Cl)c(C)c2)sc(C)c1C (configuration not stated),109% (inactive),0.5,106%
COc1ccc2c(c1)Cc1sc(NC(=O)c3ccccc3Br)nc1-2,59% (active),-7.3,63%
